Most compounds without a hit are left out; they make up all but 3.5% or so of the library.
TEAD-YAP inh: TEAD-YAP interaction inhibition, primary screen, TEAD-YAP interaction inhibitor project, luminescence, HEK-TIYL cells. TEAD-Gal4/YAP UAS-luciferase luminescence. inhibition, % at 9.12 µM. 640,000 compounds, 1.4% hits; in the data active means inhibition above about 32%
GPR151 activ: activators of human GPR151, primary screen, cell-based, PathHunter beta-arrestin, luminescence. activation, % at 11.2 µM. G-protein coupled receptor 151 (Homo sapiens), Q8TDV0. 650,000 compounds, 1% hits. PathHunter beta-arrestin GPR151 cells; in the data active means activation above about 4.9%
FBW7 activator: FBW7 E3 ligase activators, primary screen, biochemical, AlphaScreen, human; F-box/WD repeat-containing protein 7 (Homo sapiens), Q969H0; AlphaScreen FBW7–phospho-cyclin E peptide binding, activator screen; normalized activity (activation), % at 26.1 µM; 650,000 compounds, 0.13% hits; AID 1259310, 2017; in the data active means normalized activity above about 1.9%;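 further: purified mutant Fbw7 with reduced substrate affinity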
MITF primary: MITF inhibitors, primary screen, biochemical, AlphaScreen, human. 650,000 compounds, 0.91% hits. AlphaScreen MITF homodimerization, bead proximity signal. inhibition, % at 2.6 µM. Microphthalmia-associated transcription factor (Homo sapiens), O75030; in the data active means inhibition above about 50%
Target sequence (O75030 whole entry, looked up): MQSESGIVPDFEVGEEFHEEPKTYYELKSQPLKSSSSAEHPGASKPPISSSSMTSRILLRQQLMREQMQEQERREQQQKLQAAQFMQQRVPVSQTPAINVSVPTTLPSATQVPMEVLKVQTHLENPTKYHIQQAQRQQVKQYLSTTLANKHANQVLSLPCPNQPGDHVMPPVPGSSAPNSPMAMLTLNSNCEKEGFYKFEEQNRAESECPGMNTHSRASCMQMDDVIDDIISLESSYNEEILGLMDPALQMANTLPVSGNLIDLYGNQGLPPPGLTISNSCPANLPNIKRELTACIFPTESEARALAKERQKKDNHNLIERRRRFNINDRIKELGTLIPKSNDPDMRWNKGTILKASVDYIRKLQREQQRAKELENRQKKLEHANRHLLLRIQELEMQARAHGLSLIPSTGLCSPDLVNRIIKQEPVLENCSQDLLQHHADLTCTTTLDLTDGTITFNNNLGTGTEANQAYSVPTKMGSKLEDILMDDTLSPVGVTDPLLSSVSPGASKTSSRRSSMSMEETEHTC
GPR151 conf act: GPR151 activators, triplicate retest, confirmation, cell-based, PathHunter beta-arrestin, luminescence. shares compounds with GPR151 activ. GPR151 PathHunter beta-arrestin cells, 90 min; % of EA-reagent control over plate median. activation, % at 11.2 µM. 6,700 tested, under 10 active. AID 1508609, 2020;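 active means mean percent activation across replicates above the confirmation screen cutoff of 4.91%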
GPR119 counter: GPR119 activators in beta-arrestin cells, counter-screen for GPR151 activator project, cell-based, PathHunter beta-arrestin, luminescence, triplicate; shares compounds with GPR151 activ; 90 min; 0 = compound-well median, 100 = enzyme-acceptor control; 6,700 compounds, 0.3% hits; AID 1508611, 2020; activation, % at 11.2 µM;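 active means mean percent activation in the counterscreen above 29.09%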;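 further: counterscreen on off-target GPR119 to flag nonselective hits from the GPR151 activator screen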
A number is an active result; 0 = inactive; - = no result shown.

SMILES	TEAD-YAP inh	GPR151 activ	FBW7 activator	MITF primary	GPR151 conf act	GPR119 counter
C=CSc1sc(Cl)c(N2CCOCC2)c1[N+](=O)[O-]	0	0	0	0	-	-
N[C@@H]1CC[C@H](C(=O)Nc2ccc3[nH]ncc3c2)C1	0	0	0	0	-	-
N#Cc1cc2c(N)c(C(=O)Nc3ccccc3)sc2nc1N	0	0	0	0	-	-
Cc1ccsc1/C=C1\SC(=N)N(c2ccc(F)cc2)C1=O	0	23	0	0	0	0
COc1ccc(NC(=O)Cc2ccc(OC)c(OC)c2)c(OC)c1	0	0	0	0	-	-
CC(=O)NS(=O)(=O)c1ccc(NS(=O)(=O)c2cccc(C(F)(F)F)c2)cc1	0	0	0	0	-	-
O=C1C2C3C=CC(C3)C2C(=O)N1c1ccc(Oc2ccccc2)cc1 (stereo not drawn)	0	0	0	0	-	-
CCOC(=O)C1(Cc2ccccc2Cl)CCN(C(=O)c2cccnc2)CC1	0	0	0	0	-	-
CCN1CCN(C(=S)Nc2cccc(Cl)c2)CC1	0	5.8	0	0	0	0
COc1ccccc1OCC(=O)Nc1nc(CN2CCc3ccccc3C2)cs1	0	0	0	0	-	-
CCCCC(=O)NC(c1ccc2c(c1)OCO2)c1cc(Cl)c2cccnc2c1O (stereo not drawn)	0	0	0	0	-	-
O=S(=O)(c1ccc(F)cc1)N1CCSCC1	0	5.8	0	0	0	0
CCCCOc1ccc(NC(=O)C(=O)NC(C)C)cc1	0	5.6	0	0	0	0
Cn1ccnc1N1CCN(C(=O)c2cccc(F)c2)CC1	0	5.1	0	0	0	0
Cc1cc2c(cc1S(=O)(=O)Nc1ccccc1Br)OCCN2C	0	9.7	0	0	0	0
CCOC(=O)C1=C(C)N=c2s/c(=C\c3c(OC)ccc4ccccc34)c(=O)n2C1c1ccccc1 (stereo not drawn)	0	0	0	0	-	-
CCC(=O)N1CCN(c2ccc(NC(=O)c3cccs3)cc2)CC1	0	9.2	0	0	0	0
O=c1nc2n(-c3ccc([N+](=O)[O-])cc3)c3cccc(Cl)c3cc-2c(=O)[nH]1	0	0	0	0	-	-
Cc1ccccc1C(=O)NCc1nc(-c2ccccc2)no1	0	6.9	0	0	0	0
COc1cc(CNCc2ccc3ccccc3c2)cc(OC)c1	0	0	0	0	-	-
Cc1ccc(CN2CCN(C/C=C/C(C)C)CC2CCO)o1 (stereo not drawn)	0	0	0	0	-	-
COc1ccc(CN2CCN(S(=O)(=O)c3ccccc3[N+](=O)[O-])CC2)cc1	0	0	0	0	-	-
CC(C)N(C(=O)c1cc([N+](=O)[O-])ccc1Cl)C(C)C	0	0	0	0	-	-
CN(C)C1=C(Nc2ccc(Cl)c(Cl)c2)C(=O)c2ccccc2C1=O	0	0	0	0	-	-
Cc1ccc(-c2csc(NC(=O)CSc3nncn3C)n2)cc1	0	0	0	0	-	-
SMILES	TEAD-YAP inh	GPR151 activ	FBW7 activator	MITF primary	GPR151 conf act	GPR119 counter
Cc1noc(C)c1-c1nc(NC2CC2)c2ncn(Cc3ccc(C(F)(F)F)cc3)c2n1	0	0	0	0	-	-
COc1ccc(N2CCN(Cc3cccc(OC)c3OC)CC2)cc1	0	0	0	0	-	-
O=C(COc1ccc(Cl)cc1Cl)Nc1ncn[nH]1	42	6.6	0	0	0	0
COc1cc(OC)cc(C(=O)Nc2ccc(F)c([N+](=O)[O-])c2)c1	0	0	0	0	-	-
COc1ccc(CN2CCNC(=O)C2CC(=O)NCCOC(C)C)c(OC)c1 (stereo not drawn)	0	0	0	0	-	-
CCn1c(SCC(=O)Nc2ccc(C(N)=O)cc2)nnc1-c1ccco1	0	6.8	0	0	0	0
CCCc1ccc(C(=O)/C=C/N(C)C)cc1	0	5.7	0	0	0	0
CCOc1ccc(CCNC(=O)c2[nH]c(C)c(C(C)=O)c2C)cc1OCC	0	14.2	0	0	0	0
CC(NS(=O)(=O)c1cc(Cl)ccc1Cl)C(N)=O (stereo not drawn)	0	5.2	0	0	0	0
CCc1ccccc1OCC(=O)NCc1ccccc1	0	5.8	0	0	0	0
CC(C)(C)CN1CCN(Cc2ccc3cccc(F)c3n2)CC1CCO (stereo not drawn)	0	7.2	0	0	0	0
CN(C)CC(C)(C)C1OCC2(CO1)COC(C(C)(C)CN(C)C)OC2 (stereo not drawn)	0	6.9	0	0	0	0
CCC(CO)NCc1ccc(OCC(=O)NC(C)c2ccccc2)c(OC)c1 (stereo not drawn)	0	6.0	0	0	0	0
Cc1noc(NS(=O)(=O)c2ccc(NC(=O)c3ccc([N+](=O)[O-])cc3)cc2)c1C	0	0	0	0	-	-
CCCCNC(=S)NNC(=O)C(=O)NNC(=S)NCCCC	0	6.4	0	0	0	0
CCOc1ccc(NC(=O)C2CC(=O)N(CC)C(=Nc3ccc(C)c(C)c3)S2)cc1 (stereo not drawn)	0	0	0	0	-	-
CCOc1ccc(N(CC(=O)NC(C)(C)C)S(=O)(=O)c2ccc(SC)cc2)cc1	0	22	0	0	0	0
CCN(CC)C(=O)c1sc(NC(=S)NCc2ccco2)c(C(=O)OC)c1C	0	11	0	0	0	0
CCn1c(SCC(=O)c2cccs2)nc2c1c(=O)n(C)c(=O)n2C	0	5.3	0	0	0	0
O=C1NC(=S)S/C1=C\c1cc([N+](=O)[O-])ccc1Cl	0	0	0	0	-	-
CC(=O)Nc1ccnn1C1CCN(Cc2cc(CC(C)C)n[nH]2)CC1	0	0	0	0	-	-
O=C(Cn1c(=O)oc2ccccc21)NCc1ccco1	0	5.3	0	0	0	0
O=C(CC(=O)N/N=C/c1cccc([N+](=O)[O-])c1)N/N=C/c1cccc([N+](=O)[O-])c1	0	0	0	0	-	-
COc1ccc(S(=O)(=O)N(C)Cc2ccccc2)cc1C	0	11	0	0	0	0
CSc1ccccc1C(=O)Nc1ccc2c(c1)CC(=O)N2	0	5.3	0	0	0	0

From PubChem BioAssay
